Assay results as given in PubChem BioAssay (NCI).
About 83,000 compounds went through this panel and 20% of them were active in at least one assay; those are over-represented in the sample as a whole.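 Growth was measured after 48 h exposure to one concentration of compound in 96-well plates. Values under 10 count as active.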 Unmarked numbers belong to inactive results. Active and inactive are the calls of the source.

Tests used:
Test in all cases: NCI-60 one-dose screen, 48 h (100 = growth as untreated, 0 = no growth, -100 = all killed)
Settings in all cases: 10 µM
SR leukemia = system: SR leukemia
OVCAR-8 ovarian = system: OVCAR-8 ovarian
OVCAR-5 ovarian = system: OVCAR-5 ovarian
OVCAR-4 ovarian = system: OVCAR-4 ovarian
SK-OV-3 ovarian = system: SK-OV-3 ovarian
IGROV1 ovarian = system: IGROV1 ovarian
OVCAR-3 ovarian = system: OVCAR-3 ovarian
HS 578T breast = system: HS 578T breast
NCI/ADR-RES ovarian = system: NCI/ADR-RES ovarian
RPMI-8226 leukemia = system: RPMI-8226 leukemia

Row | Compound | growth (SR leukemia) | growth (OVCAR-8 ovarian) | growth (OVCAR-5 ovarian) | growth (OVCAR-4 ovarian) | growth (SK-OV-3 ovarian) | growth (IGROV1 ovarian) | growth (OVCAR-3 ovarian) | growth (HS 578T breast) | growth (NCI/ADR-RES ovarian) | growth (RPMI-8226 leukemia)
1 | COc1cc2c3c(n([C@@H]4CCOC4)c(=O)c2cc1OC)-c1cc2c(cc1C3=O)OCO2 | 15.1% | 36.7% | 77% | 72.2% | 24.7% | 67.8% | 52.3% | 109% | 30.1% | –
2 | COc1cc(C)ccc1Oc1nc(Nc2ccc(N3CCOCC3)cc2)ncc1NC(=O)Nc1cc(C(F)(F)F)cc(C(F)(F)F)c1 | 28.3% | – | 106% | 66.3% | 101% | 64% | 51.9% | 43.6% | 46.6% | 61.9%
3 | O=C(Nc1ccccc1)Nc1ncnc2c1ncn2-c1ccccc1 | 70.8% | 55.3% | 83.2% | -3.77% (active) | 44.3% | 78.5% | 73.7% | 50.1% | 66.1% | –
4 | CCc1cc(Cl)c(OC)c(C(=O)NCC2CCCN2CC)c1O (configuration not stated) | 81.6% | – | 88.2% | 86.5% | 79.9% | 98.4% | 100% | 88.7% | 94.2% | 95.8%
5 | C=CCSC(CC)(CC)C(=O)NC | 99.3% | – | 104% | 109% | 105% | 113% | 112% | 106% | 107% | 101%
6 | COc1ccc2c(c1)C(=O)/C(=C/c1cccc(OCC(=O)c3ccc([N+](=O)[O-])cc3)c1)CO2 | -64.1% (active) | – | 57.3% | 74% | 90.7% | – | 58.4% | -26.8% (active) | -29.2% (active) | -50.5% (active)
7 | COc1cc(-c2nn(-c3cccc(NC(=O)CCN4CCN(Cc5ccccc5)CC4)c3)cc2-c2ccncc2)ccc1Cl | -28.5% (active) | – | 22.9% | 36.2% | 22.3% | 31.9% | 7.04% (active) | 2.23% (active) | -21.4% (active) | -23.2% (active)
8 | CCOS(=O)(=O)c1c(C(C)C)cc(C(C)C)cc1C(C)C | 85.1% | – | 90.6% | 120% | 108% | 93.5% | 103% | 103% | 103% | 119%
9 | NS(=O)(=O)Oc1ccc(NC(=O)C2CCCCCC2)cc1 | 98.5% | – | 98.4% | – | 99% | 103% | 102% | 108% | 103% | 102%
10 | Clc1ccc(Cc2ccncc2)cc1 | 97.6% | 99% | – | – | 113% | – | 110% | 105% | 108% | 109%
11 | CC(C)(C)OC(=O)CN1CCc2c(sc3ncnc(N/N=C/c4cccc5ccccc45)c23)C1 | 18.2% | 35.6% | 31.1% | 54.5% | 67.4% | 30.1% | 39.9% | 21.5% | 7.91% (active) | –
12 | COc1ccccc1-n1c(-c2sc(NC(C)=O)nc2C)n[nH]c1=S | 79.5% | 108% | 109% | 106% | 109% | 106% | 135% | 121% | 106% | –
13 | Cc1[nH]c2ccccc2c1/C=N/Nc1ncnc2sc3c(c12)CCN(CC(=O)OC(C)(C)C)C3 | 23.4% | 69% | 130% | 104% | 108% | 79.8% | 83.1% | 77.7% | 66.1% | –
14 | COc1ccc2nc(Cl)c(Cn3nnc(Cc4ccccc4)n3)cc2c1 | 22.9% | 40.5% | 82.8% | 19.7% | 49.4% | 43.2% | 49.8% | 68.9% | 20.1% | –
15 | C=CCn1c(SCC(=O)Nc2ccc(C(=O)/C=C/c3ccc(Cl)cc3)cc2)nnc1-c1cc(-c2ccccc2)nc2ccccc12 | 6.5% (active) | 26.4% | 90.4% | 44.1% | 100% | -62% (active) | 63.7% | 86.3% | 78.9% | –
16 | CCOC(=O)c1sc2ncnc(Nc3ccc4c(cnn4C(=O)Nc4ccccc4)c3)c2c1C | 27.9% | 51.7% | 98.9% | -1.84% (active) | 73.2% | 87.1% | 67.8% | 41.6% | 49.2% | –
17 | Cc1c2cnccc2c(C)c2c1oc1ccccc12 | 21.2% | 71.1% | 82.4% | 98.9% | 71.2% | 78.8% | 98.1% | 53.7% | 73.7% | –
18 | CC[C@@H](C(=O)[C@@H](C)[C@@H](O)[C@H](C)[C@@H]1O[C@@H]([C@@H](CC)C(=O)N(CC)CC)CC[C@@H]1C)C1O[C@]2(C=CC(=O)[C@]3(CC[C@@](C)([C@H]4CC[C@](O)(CC)[C@H](C)O4)O3)O2)[C@H](C)C[C@@H]1C (some centres not stated) | 41.1% | 29% | 29.7% | 34.3% | 49.8% | 34.9% | 21.6% | 28.4% | 10.5% | –
19 | O=C1CCn2c1c(O)c1ccccc1c2=O | 95.1% | 103% | 114% | 104% | 103% | 116% | 118% | 93.6% | 103% | –
20 | COc1ccc(-c2nn(-c3cccc(Cl)c3)cc2C=C(C#N)C#N)cc1 | -61.6% (active) | 24.2% | 29% | 7.22% (active) | -0.205% (active) | 12.2% | -23.6% (active) | 24.5% | 2.52% (active) | –
21 | O=C1c2ccccc2-c2c1c1cccnc1c(=O)n2C[C@H](O)CO | 11.6% | 58.7% | 104% | 92.5% | 60.3% | 50.4% | 79.6% | 85.1% | 88.1% | –
22 | COc1ccc(-c2nn(-c3cccc(Cl)c3)cc2-c2cc(-c3cccs3)[nH]c(=S)n2)cc1 | 32.6% | 48.3% | 83.1% | 60.4% | 83% | 50.7% | 57.8% | 62.7% | 47.4% | –
23 | COc1cc2c3c(n(C4CCNCC4)c(=O)c2cc1OC)-c1cc2c(cc1C3=O)OCO2 | -24.4% (active) | -43.1% (active) | -66.8% (active) | -23.4% (active) | -42.2% (active) | -57.1% (active) | -88.9% (active) | -48.5% (active) | -39.8% (active) | –
24 | O=C(Nc1cc([N+](=O)[O-])c2[nH]c(=O)c3ccccc3c2c1)C(F)(F)F | 52.3% | 77.2% | 104% | 92.6% | 81.2% | 93.6% | 106% | 105% | 76.9% | –
25 | O=C1c2c(c3c4ccccc4n(CCCCCCN4CCOCC4)c3c3[nH]c4ccccc4c23)C(=O)N1O | -26.2% (active) | 3.72% (active) | 127% | 103% | 93% | 40.6% | 88.7% | 106% | 43.9% | –
26 | CC[C@H]1OC(=O)[C@H](C)[C@@H](O[C@H]2C[C@@](C)(OC)[C@@H](O)[C@H](C)O2)[C@H](C)[C@@H](O[C@@H]2O[C@H](C)C[C@H](N(C)C)[C@H]2O)[C@](C)(OC)C/C(C)=C2/O[C@@]1(C)C=C2C | 14.8% | 78.5% | 24.9% | 73.5% | 102% | 58.1% | 75.3% | 62.5% | 65.4% | –
27 | c1cnc2[nH]cc(-c3nc(-c4ccsc4)cs3)c2c1 | 87.7% | 96.9% | 111% | 93% | 92.8% | 70.8% | 84.2% | 87.5% | 101% | –
28 | CCOC(=O)c1sc2ncnc(Nc3ccc(NC(=O)Nc4ccc(Cl)cc4)cc3)c2c1C | 44.3% | 38.7% | 99.2% | 53.4% | 74.6% | 92.3% | 62.9% | 41.4% | 37.2% | –
29 | COC(=O)C1OC1c1cc([N+](=O)[O-])ccc1OC (configuration not stated) | 84.4% | 105% | 105% | 101% | 92.1% | 93% | 109% | 111% | 101% | –
